Screening data (PubChem)
Only a selection was taken, and hits are over-represented in it overall.
Gal4-VP16 FLuc: Gal4-VP16 reporter inhibition counter-screen. Drosophila S2 Gal4-VP16 UAS-luciferase, luminescence, 20 h. Potency, µM (titrated, usually from 53.6 µM), without a hit: at the top dose activity, negative = inhibition, most hits filed as inhibitors. actives 3.5% (n = 310,000). AID 2546;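 also: Gal4-VP16 expression switched on by copper sulfate through the metallothionein promoter; potency is read from the fitted curve at half-maximal effect; % is scaled to controls: 0 for no effect and ±100 for the full control effect; nearly all actives have a fitted effect of over 50% in size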
Integrin act MD: integrin-mediated muscular dystrophy alleviation activation. Potency, µM (titrated, usually from 38.3 µM), for the others: at the top dose activation, actives largely listed as activators. alpha7betagal myoblasts, beta-gal FDG fluorescence, 48 h. actives 0.064% (n = 350,000);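 also: potency is read from the fitted curve at half-maximal effect; 100% = response of the positive control SU9516; nearly all actives have a fitted effect of over 60% in size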
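alpha7betagal+/- myoblasts (passage 13, 250/well) treated 48 h at 37C with compounds at 1:260 dilution of DMSO stock. Lysed, then beta-galactosidase activity read as FDG fluorescence (ex 480/em 540) after 30 min, with pre-read for autofluorescence.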
RORgamma inh: ROR gamma (mouse) transcription inhibition | Drosophila S2 Gal4-RORgamma UAS-luciferase reporter, 20 h | Potency, µM (doses to about 53.6 µM), without a hit: at the highest dose activity change, negative = inhibition, actives largely listed as inhibitors | actives 5.4% (n = 310,000); also: potency is read from the fitted curve at half-maximal effect; % is scaled to controls: 0 for no effect and ±100 for the full control effect; nearly all actives have a fitted effect of over 60% in size
Target sequence (P51450 whole entry, looked up, the tested form may be a part): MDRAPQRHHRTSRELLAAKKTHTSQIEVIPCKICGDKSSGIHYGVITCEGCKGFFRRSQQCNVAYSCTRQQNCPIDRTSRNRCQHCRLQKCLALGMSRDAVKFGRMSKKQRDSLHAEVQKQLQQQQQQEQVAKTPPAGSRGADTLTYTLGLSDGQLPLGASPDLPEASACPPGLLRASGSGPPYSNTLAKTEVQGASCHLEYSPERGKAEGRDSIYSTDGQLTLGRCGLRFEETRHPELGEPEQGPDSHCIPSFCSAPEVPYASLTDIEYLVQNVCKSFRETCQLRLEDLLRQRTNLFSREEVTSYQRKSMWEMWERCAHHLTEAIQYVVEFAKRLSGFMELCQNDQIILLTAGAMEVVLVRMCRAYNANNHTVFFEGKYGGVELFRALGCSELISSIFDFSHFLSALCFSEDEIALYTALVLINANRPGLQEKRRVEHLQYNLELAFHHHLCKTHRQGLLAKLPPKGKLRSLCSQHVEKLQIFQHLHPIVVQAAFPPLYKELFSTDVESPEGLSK
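Stably transfected Drosophila Schneider cells are the test system, with ROR gamma fused to Gal4 and luciferase under UAS control; luminescence is read after 20 hr of 700 uM copper sulfate induction at ambient temperature.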
ERG-DNA inh: blocks human ERG Ets domain binding to DNA; P11308; fluorescence polarization, His-ERG Ets domain / labelled DNA; actives 0.028% (n = 370,000); Potency, µM (doses to about 76.9 µM), for inactives: top-dose FP activity, negative = inhibition, hits mostly inhibitors; active = well fitted inhibition curve with a large enough effect in the polarisation, with a control signal flat; inconclusive = small, poorly fitted or top-dose-only effect, or effect the other way, or a change in a side signal; inactive = no such curve, though single readings can be large or run the other way; the % refers to the polarisation;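 also: polarization taken with two DNA probes labelled with fluorescein and Texas red; potency is read from the fitted curve at half-maximal effect; % of control where 0% means no effect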
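His-tagged ERG Ets domain (1 uM in the protein solution; 300mM KCl, 50mM Tris-HCl, 1mM EDTA, 1mM DTT, pH 7.5) received compound, then a probe mix of 5 nM fluorescein-DNA and 100nM Texas-615-DNA. Fluorescence polarization was read for both dyes.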
Giardia kill: Giardia lamblia killing; activity change, % at 7.66 µM, hits read low; Giardia lamblia trophozoite viability; actives 0.15% (n = 340,000); in the data active = activity change below about -80%; inconclusive = between about -30% and that limit;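 also: parasites exposed to compound for two days anaerobically before the ATP read; % is scaled to controls: 0 for no effect and ±100 for the full control effect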
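Luminescent ATP signal served as the viability read-out, measured 15-30 min after adding ATP detection reagent to trophozoites that had been incubated with compounds for 48 hrs at 37 deg C anaerobically at 100 cells/well.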
Active calls of the source: *; ? = inconclusive; · = no result given; [ ] = remark or other dose. Unless noted, calls follow the shape of the dose curve; as a rule, active = well fitted curve in the direction sought with a large enough effect; inconclusive = small, poorly fitted or top-dose-only effect, or another doubt; inactive = no such curve, though single readings can be large; an effect the other way counts as inactive or inconclusive.

SMILES	Gal4-VP16 FLuc	Integrin act MD	RORgamma inh	ERG-DNA inh	Giardia kill
COc1ccc(C2N=C(c3ccccc3)C(C)(C)N2O)cc1OC (stereo not drawn)	-16.9%	-33.7%[7.66 µM]	10µM*	0.4%	-12.5
S=C(NC1CCCCC1)N1CCc2[nH]c3ccccc3c2C1	-6.0%	15.3%	-16.0%	-4.1%	-3.1
Cc1nc2ccc(Br)cn2c1NC(C)(C)C	?	7.7%[7.66 µM]	14.1µM*	-10.1%	-5.3
COc1cc(C(=O)Nc2nnc(C3=COCCO3)o2)cc(OC)c1OC	2.82µM*	?	2.51µM*	5.5%	9.6
CC(C)=CCC1=C(OCC(=O)O)C(=O)c2ccccc2C1=O	2.24µM*	?	?	-3.4%	-15.8
O=C(CCCCCn1c(=S)[nH]c2ccc(N3CCOCC3)cc2c1=O)NCc1ccccc1	?	-15.1%	-26.2%	5.3%	7.5
O=C1c2ccccc2NC(c2ccccc2)N1/N=C/c1ccccc1 (stereo not drawn)	11.2µM*	5.9%	10µM*	0.4%	-4.4
COc1ccccc1OCC(=O)Nc1ccncc1	-6.4%	6.1%	43.8%	-8.8%	26.6
C#CCn1c(=NC(=O)c2sc3ccccc3c2Cl)sc2cc(S(N)(=O)=O)ccc21	?	-7.8%	-4.3%	14.7%	19.3
NC(=O)CC(NC(=O)c1cccc(Br)c1)c1ccc(N2CCN(c3ccccn3)CC2)c([N+](=O)[O-])c1 (stereo not drawn)	-21.5%	0.0%	25.3%	-24.6%	5.2
CC1=C/C(=N\NC(=S)NCc2ccccc2)CC1	3.16µM*	-17.7%	0.562µM*	-2.7%	0.8
COC(=O)c1ccc(NC(=S)NCCc2ccc(OC)cc2)cc1	?	-16.4%	7.94µM*	-3.7%	-3.9
Cc1ccc(Cn2c(C(C)Nc3nc(-c4ccc(F)cc4)cs3)nc3cc(Cl)c(Cl)cc32)cc1 (stereo not drawn)	·	-12.2%	·	3.4%	-6.6
Cn1ccsc1=NC(=O)c1ccc([N+](=O)[O-])o1	7.5%	0.0%	15.1%	3.0%	-93.5*
O=C(Nc1c(-c2ccccc2)nc2ccccn12)c1ccco1	-3.5%	-14.4%	10.8%	-20.0%	2.9
CCOc1ccc(-n2c(-c3ccccc3)c[n+]3c2CCCCC3)cc1	3.55µM*	?	?	-10.1%	-7.7
O=C1CSC(=S)N1/N=C/c1ccc(C(F)(F)F)cc1	-1.1%	?	?	40.0%	0.0
CC(C)(C)c1[nH]nc2c1C(Cc1ccccc1)C(C#N)=C(N)O2 (stereo not drawn)	-6.2%	-27.2%	2.3%	?	3.7
CCc1ccc(/C=C/C(=O)C2C(=O)c3ccccc3C2=O)cc1	?	-24.8%	-42.4%	·	-81.7*
COc1ccc(NC(=O)c2nc(S(=O)(=O)Cc3ccc(C)cc3)ncc2Cl)cc1	·	·	·	-3.1%	·
COc1ccccc1NC(=S)N(Cc1ccccc1)Cc1ccccn1	?	0.2%	11.2µM*	-1.0%	-20.1
O=C(N/N=C/c1cccc([N+](=O)[O-])c1O)c1cccs1	0.794µM*	10.0%	1.12µM*	-1.8%	-11.1
CN(C)C(=O)CCc1ccc2c3c([nH]c2c1)[C@]1(CCc2ccccc2)[C@@H](C(=O)N2CCCCC2)C[C@H](CC(=O)NCCCn2ccnc2)C(=O)N1CC3	·	-2.4%	·	4.8%	4.5
Cc1ccc(C(=O)N/C(=C\c2ccc(-c3ccccc3[N+](=O)[O-])o2)C(=O)NCCN(C)C)cc1	10µM*	-57.6%	7.08µM*	-3.1%	7.9
CCCC(=O)NC(=S)Nc1ccc(C(C)=O)cc1	?	22.6%	15.8µM*	-0.5%	-26.7
SMILES	Gal4-VP16 FLuc	Integrin act MD	RORgamma inh	ERG-DNA inh	Giardia kill
O=C(Nc1nc2ccccc2[nH]1)c1cccc(S(=O)(=O)N2CCOCC2)c1	?	-12.4%	8.91µM*	10.3%	-8.1
Cc1[nH]n(-c2ccccc2)c(=O)c1C=Nc1ccc(S(=O)(=O)N(C)C)cc1	-5.2%	3.6%	7.1%	2.6%	8.3
COc1ccc(CN=C(Nc2ccccc2)SC2CC(=O)NC2=O)cc1 (stereo not drawn)	-9.5%	12.0%	12.6µM*	4.7%	-19.8
COc1ccccc1N(CC(=O)NC1CCCC1)C(=O)c1oc(C(C)(C)C)cc1C	-2.2%	-36.8%	12.6µM*	-10.0%	2.8
Cc1ccc(-c2cc(-c3ccccc3[N+](=O)[O-])[nH]n2)c(O)c1	?	27.6%	17.8µM*	-3.5%	-6.3
C/C(Cn1cnc([N+](=O)[O-])n1)=N\NC(=O)c1ccccc1O	?	7.4%	12.6µM*	5.2%	5.0
Cc1cc(OCC(=O)N2CCOCC2)ccc1NC(=O)c1ccccc1C	?	7.6%	10µM*	8.2%	?
COc1ccc(S(=O)(=O)N(CCO)c2ccccc2CN(C)CC=Cc2ccc(Cl)cc2)cc1	14.1µM*	·	-40.5%	·	·
Cn1[nH]c(-c2ccccc2)c(/C=N/O)c1=O	0.891µM*	-6.3%	3.55µM*	-8.2%	-18.8
O=S(=O)(O)c1ccc(N=Nc2ccccc2)cc1	-3.5%	0.9%	2.7%	8.3%	-8.1
CCCN(CCC)C(=O)c1ccc2c(=O)n(Cc3ccco3)c(=S)[nH]c2c1	?	16.6%	3.16µM*	4.6%	-5.8
CCOC(=O)c1c(C)oc2c1c(C(c1cccnc1)N1CCCCC1)c(O)c1ccccc12 (stereo not drawn)	-13.1%	-19.4%	?	-10.2%	0.8
CC(C)(C)OC(=O)N[C@@H](Cc1ccccc1)c1nnc(SCC(=O)O)o1	6.7%	0.5%	0.5%	0.0%	1.5
CC12CC3(C)CC(C)(C1)CC(C(=O)NC(=S)NC(C)(C)C)(C2)C3	-0.9%	-12.0%	-15.2%	-1.8%	-0.2
O=C(CS(=O)CC(=O)N(CC(=O)NC1CCCC1)c1ccccc1F)Nc1ccc(F)cc1 (stereo not drawn)	0.3%	26.1%	-25.8%	1.2%	-2.1
COc1cccc(C2=NN(C(=O)C3CC3)C(O)(C(F)(F)F)C2)c1 (stereo not drawn)	·	12.5%	·	·	·
CC(C)(C)C(=O)NC(=S)N1CCOCC1	-10.9%	18.2%	-24.3%	-15.2%	-15.8
Cc1cc(OCCCCn2ccnc2)cc(C)c1Cl	-24.0%	-45.7%	12.6µM*	-4.8%	1.3
COc1ccc2oc(C(=O)Nc3nc(-c4ccccn4)cs3)c(C)c2c1	·	4.6%	·	2.1%	1.9
Cc1ccc2nc(-c3cccnc3)oc2c1	-7.2%	-14.9%	-9.7%	-7.5%	-6.7
Cc1ccc(C(=O)Nc2ccon2)cc1S(=O)(=O)N1CCOCC1	?	-2.6%	11.2µM*	5.3%	11.1
CCCn1c(=S)[nH]c2cc(C(=O)N3CCCC(C(=O)OCC)C3)ccc2c1=O (stereo not drawn)	?	4.0%	11.2µM*	5.8%	31.6
CC(C)(O)C(=O)NNC(=S)NCc1ccco1	5.9%	-2.8%	40.3%	-7.4%	6.7
CC1CCCN(C(=O)c2ccc3c(=O)n(Cc4ccc5c(c4)OCO5)c(=S)[nH]c3c2)C1 (stereo not drawn)	?	12.1%	7.94µM*	1.7%	-17.7
Cc1cc(C)nc(SCNC(=O)c2ccccc2)n1	3.98µM*	4.9%	2.82µM*	-4.3%	-17.2
CN(C(=O)CSc1nc(-c2ccc(C(C)(C)C)cc2)c(C#N)c(=O)[nH]1)C1CCCCC1	-14.3%	?	3.6%	12.3%	-6.6
N=C1SCC(=O)N1/N=C/c1ccccc1	?	?	11.2µM*	28.2µM*	-10.9
O=C(O)c1ccc(COc2ccccc2Cl)cc1	-2.3%	4.3%	42.8%	-7.9%	2.2
CC(=O)Nc1ccc(S(=O)(=O)Nc2ccc3c(c2)OCCO3)cc1Cl	12.6µM*	-34.1%	?	1.3%	10.4
O=C(Cc1cccc([N+](=O)[O-])c1)NCc1nc2cccnc2n1Cc1ccc(F)cc1	·	·	·	9.9%	·
